An excerpt weighted towards active compounds, which were near 0.36% of everything screened.
TRb SRC2 PPI = TRbeta-SRC2 interaction inhibition; TRbeta-SRC2 peptide binding, fluorescence polarization; receptor liganded with 1 µM T3; Potency, µM (titrated, usually from 106 µM), actives largely listed as inhibitors; hit rate 0.065% among 280,000; AID 1469; active means well fitted inhibition curve with a large enough effect; inconclusive means small, poorly fitted or top-dose-only effect, or effect the other way; further: nearly all actives have a fitted effect of over 50% in size
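Human TRb LBD (0.6 uM) plus Texas Red-labeled SRC2 peptide (20 nM), 1uM T3, 5% DMSO, 5 hr at ambient temperature. Decreased polarization (555/632 nm) flags inhibition; data normalized to free and bound peptide controls.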
CXXC DNA block = inhibitors of human MLL CXXC domain-DNA interaction; Potency, µM (highest dose often 115 µM), most hits filed as inhibitors; Q03164; MLL-CXXC / FITC-HOXA9 DNA fluorescence polarization; AID 2662; hit rate 0.037% among 290,000; active means well fitted inhibition curve with a large enough effect in the polarisation, with a control signal flat, not every such curve was filed as active; inconclusive means small, poorly fitted or top-dose-only effect, or effect the other way, or a change in a side signal; inactive means no such curve, though single readings can be large or run the other way; the % refers to the polarisation
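Steps: dispense CXXC domain solution (7 uM) → pin compounds or unlabeled HOX-A9 DNA control → 5 min ambient → add FLSN-HOX-A9 solution (50 nM) → spin → 30 min ambient → fluorescence polarization. Tris pH 7.5/NaCl/DTT/BSA buffer.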
Menin MLL FP FL = displaces fluorescein MLL peptide from human menin. FP activity change, % at 61.4 µM. Fluorescence polarization, fluorescein-MLL peptide displacement from menin. 290,000 tested, under 10 active; active means well fitted curve in the direction sought with a large enough effect in the polarisation, not every such curve was filed as active; inconclusive means small, poorly fitted or top-dose-only effect, or effect the other way, or a change in a side signal; inactive means no such curve, though single readings can be large or run the other way; the % refers to the polarisation
TR SRC2 fluor cs = Texas Red fluorescence interference in TRb-SRC2 counter-screen; Potency, µM (doses to about 106 µM); TRb/SRC2 Texas Red total fluorescence interference; hit rate 0.29% among 280,000; active means well fitted curve in either direction with a large enough effect; inconclusive means small, poorly fitted or top-dose-only effect
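Human TRb ligand-binding domain at 0.6 uM with 20 nM Texas Red SRC2 peptide in Tris buffer containing 1 uM T3 and 5% DMSO, incubated with compound 5 h at ambient temperature. Total fluorescence (555/632 nm) calculated as parallel + 2 × perpendicular.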
Menin MLL FP TR = inhibitors of human menin-MLL interaction, mutant MLL peptide | Menin + Texas Red MLL mutant peptide, fluorescence polarization | Potency, µM (highest dose often 61.6 µM), hits mostly inhibitors | hit rate 0.23% among 270,000 | AID 1768; active means well fitted inhibition curve with a large enough effect in the polarisation, with a control signal flat, not every such curve was filed as active; inconclusive means small, poorly fitted or top-dose-only effect, or effect the other way, or a change in a side signal; inactive means no such curve, though single readings can be large or run the other way; the % refers to the polarisation
Hits are given with their value; – = inactive; ? = inconclusive; · = no result shown; ! = not confirmed by another sample; [ ] = remark or other dose.

SMILES	TRb SRC2 PPI	CXXC DNA block	Menin MLL FP FL	TR SRC2 fluor cs	Menin MLL FP TR
CCCCCOc1ccc(C)cc1CN(CCCl)CCCl	32µM	–	–	–	·
c1ccc(C2CC2)c(OCC2=NCCN2)c1	?	–	–	45µM![fluorescent]	–
CCS(=O)(=O)c1cccnc1S(=O)(=O)NC(=O)Nc1nc(OC)cc(OC)n1	–	·	·	–	·
CC1=NNC(=O)N(/N=C/c2cccnc2)C1	–	·	·	–	·
CCC[CH2][Sn]([Cl])([CH2]CCC)[CH2]CCC	–	·	·	–	·
N.N.N.N.N.N.N.N.N.N.N.N.N.N.O.O.[Cl-].[Cl-].[Cl-].[Cl-].[Cl-].[Cl-].[Ru].[Ru].[Ru]	–	?	?	–	25µM
Cc1cc2c(C(C)C)c(O)c(O)c(C=O)c2c(O)c1-c1c(C)cc2c(C(C)C)c(O)c(O)c(C=O)c2c1O	?	?	?	25µM![quencher]	?
CNC(=O)O/N=C(\C)SC	–	·	·	–	·
CCC(CC)N1CCN(Cc2nc3ccccc3c(=O)n2-c2ccc(F)cc2)CC1	·	–	–	·	–
COC(=O)[C@H]1C[C@@H]1[C@H](NP(=O)(c1ccccc1)c1ccccc1)c1ccccc1	–	–	–	–	–
CN(C)[C@@H]1C(=O)C(C(N)=O)=C(O)[C@@]2(O)C(=O)C3=C(O)c4c(O)ccc(Cl)c4[C@@](C)(O)C3C[C@@H]12 (stereo not given in full)	–	–	–	40µM[quencher]	–
O=C(O)C(F)(F)C(F)(F)C(F)(F)C(F)(F)C(F)(F)C(F)(F)C(F)(F)C(F)(F)F	?	·	·	126µM![quencher]	·
CCN1CCN(Cc2nc3ccc([N+](=O)[O-])cc3c(=O)n2-c2ccccc2F)CC1	·	?	–	·	10µM
O=C1NC(=O)C(=C/C=C/c2coc3ccc(Br)cc3c2=O)C(=O)N1	?	?	?	25µM[fluorescent]	·
CCCCN1C(=O)/C(=C/c2ccc(N(C)C)cc2)C(=O)N(Cc2ccco2)C1=O	?	?	?	40µM[fluorescent]	25µM
COC(=O)[C@@H]1C[C@H]1[C@@H](NP(=O)(c1ccccc1)c1ccccc1)c1ccccc1	–	–	–	–	0.14µM!
CN1COCN(Cc2cnc(Cl)s2)/C1=N\[N+](=O)[O-]	–	·	·	–	·
Cc1ccc(OCC(=O)N2CCN(CCc3ccncc3)CC2)cc1	–	·	·	–	·
CCC(C)c1ccc(O)cc1 (stereo not given)	–	·	·	–	·
Cc1nc2ccccc2c(=O)n1-c1cc([N+](=O)[O-])cc([N+](=O)[O-])c1	·	–	–	·	–
Cc1ccccc1-n1c(O)c(/C=C2/C(c3ccccc3)=Nc3ccccc32)c(=O)[nH]c1=O	?	–	–	32µM[quencher]	?
ClC1=C(Cl)C(Cl)(C2(Cl)C(Cl)=C(Cl)C(Cl)=C2Cl)C(Cl)=C1Cl	?	·	?	32µM[quencher]	?
Cc1[nH]n(-c2ccccc2)c(=O)c1C(c1ccc([N+](=O)[O-])cc1)c1c(C)[nH]n(-c2ccccc2)c1=O	–	–	–	0.35µM[quencher]	–
CCNS(=O)(=O)C(F)(F)C(F)(F)C(F)(F)C(F)(F)C(F)(F)C(F)(F)C(F)(F)C(F)(F)F	–	·	·	–	·
CCOP(=O)(OCC)SCSCC	–	·	·	–	·
SMILES	TRb SRC2 PPI	CXXC DNA block	Menin MLL FP FL	TR SRC2 fluor cs	Menin MLL FP TR
Nc1c(C(=O)Nc2ccc(F)c(Cl)c2)sc2nc3c(cc12)N1CCC3CC1	–	·	·	–	·
CCOc1nc(F)cc2nc(S(=O)(=O)Nc3c(Cl)cccc3Cl)nn12	–	·	·	–	·
COc1ccc2[nH]c(C)c(CCNCc3cc(OC)c(OC)c(OC)c3)c2c1	–	–	?	–	–
COC1CC(O[C@H]2/C(C)=C/CC3CC(C[C@]4(CCC(C)C(C5CCCCC5)O4)O3)OC(=O)[C@H]3C=C(C)/C(=N/O)C4OC/C(=C\C=C\[C@@H]2C)[C@@]43O)OC(C)C1O (stereo not given in full)	–	–	–	–	22µM
COC[C@H]1OC(=O)c2coc3c2[C@@]1(C)C1=C(C3=O)C2CCC(=O)[C@@]2(C)C[C@H]1OC(C)=O (stereo not given in full)	35µM	?	?	45µM![fluorescent]	?
COc1ccc(CNCCc2c(C)[nH]c3ccc(OC(F)(F)F)cc23)c(OC)c1	·	–	–	·	28µM
C#C[C@]1(O)CCC2C3CCC4=C/C(=N/OCC(=O)NC(C)C(=O)NC(CCSC)C(=O)O)CC[C@]4(C)C3CC[C@@]21C (stereo not given in full)	·	–	–	·	25µM
CN1CCN(C(=O)COc2ccc(-c3nc4ccccc4s3)cc2)CC1	–	–	–	–	13µM
CCCN(CC)CC1COC2(CCC(C(C)(C)C)CC2)O1 (stereo not given)	–	·	·	–	·
CCC(C)C1O[C@]2(C=CC1C)CC1CC(C/C=C(\C)[C@H](OC3CC(OC)C(O[C@H]4CC(OC)[C@@H](O)C(C)O4)C(C)O3)[C@@H](C)/C=C/C=C3\COC4C(O)C(C)=C[C@H](C(=O)O1)[C@@]34O)O2 (stereo not given in full)	–	–	–	–	?
O=C=Nc1ccc(Cl)cc1	–	·	·	–	·
O=C(Nc1ccccc1)Nc1ccnc(Cl)c1	–	·	·	–	·
c1ccc2c(c1)oc1ccccc12	–	·	·	–	·
COc1cccc(-n2c(CN3CCOCC3)nc3ccc([N+](=O)[O-])cc3c2=O)c1	·	–	–	·	–
Brc1ccc(Br)cc1	–	·	·	–	·
CCOP(=O)(OCC)OP(=O)(OCC)OCC	–	·	·	–	·
CC(C)=CC1[C@H](C(=O)OCc2cccc(Oc3ccccc3)c2)C1(C)C (stereo not given in full)	–	·	·	–	·
CCOC(=O)Nc1cccc(OC(=O)Nc2ccccc2)c1	–	·	·	–	·
COC[C@H]1OC(=O)c2coc3c2[C@@]1(C)C1=C(C3=O)[C@H]2CCC(=O)[C@@]2(C)C[C@H]1OC(C)=O	–	·	?	–	10µM
CS(=O)(=O)NC(=O)c1cc(Oc2ccc(C(F)(F)F)cc2Cl)ccc1[N+](=O)[O-]	–	·	·	–	·
CCCCN1C(=O)/C(=C\c2ccco2)C(=O)N(CCc2ccccc2)C1=O	?	?	?	28µM[fluorescent]	–
Cc1ccc(NC(=O)Cn2cc(C(=O)c3ccccc3)c3ccccc32)cc1	–	·	·	0.025µM[quencher]	·
Nc1c(C(=O)Nc2ccc(Br)cc2F)sc2nc3c(cc12)N1CCC3CC1	–	·	·	10µM[quencher]	·
CN(C)c1ccc(NC(=O)c2sc3nc4c(cc3c2N)N2CCC4CC2)cc1	–	·	·	14µM[quencher]	·
Cc1cc(C=C2C(=O)NC(=S)NC2=O)c(C)n1-c1ccc2c(c1)OCO2	–	?	?	28184µM[quencher]	?
CCN(CCCl)Cc1ccccc1Br	–	–	–	–	–
CCc1ccc(OCC(=O)N2CCN(CCc3ccncc3)CC2)cc1	–	·	·	708µM[quencher]	·
O=c1c2ccccc2nc(CN2CCCCCC2)n1-c1ccc(F)cc1	–	–	–	–	18µM
CN(C)c1ccc(NC(=O)Oc2ccccc2)cc1	45µM	–	–	?	?
